In PubChem BioAssay (NCI):
Where “and” joins values, the source holds several entries; their conditions need not be identical. Identical values can stand only once. Compounds without any hit were thinned out: in the full panel of roughly 83,000, 20% have a hit.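 Growth was measured after 48 h exposure to one concentration of compound in 96-well plates. Values under 10 count as active.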 Calls of active or inactive are those of the source.

Key:
Assay in all cases: NCI-60 one-dose screen, 48 h (100 = growth as untreated, 0 = no growth, -100 = all killed)
Details in all cases: 10 µM unless noted
[1] = system: HCT-15 colon
[2] = system: HT29 colon
[3] = system: SNB-75 CNS
[4] = system: SNB-19 CNS
[5] = system: U251 CNS
[6] = system: PC-3 prostate
[7] = system: SK-MEL-5 melanoma
[8] = system: UACC-62 melanoma
[9] = system: LOX IMVI melanoma
[10] = system: SK-MEL-28 melanoma
[11] = system: EKVX NSCLC
[12] = system: SN12C renal
[13] = system: UO-31 renal
[14] = system: TK-10 renal
[15] = system: ACHN renal
[16] = system: CAKI-1 renal
[17] = system: CCRF-CEM leukemia
[18] = system: MOLT-4 leukemia
[19] = system: A498 renal
[20] = system: SK-MEL-2 melanoma

| SMILES | growth [1] | growth [2] | growth [3] | growth [4] | growth [5] | growth [6] | growth [7] | growth [8] | growth [9] | growth [10] | growth [11] | growth [12] | growth [13] | growth [14] | growth [15] | growth [16] | growth [17] | growth [18] | growth [19] | growth [20] |
| --- | --- | --- | --- | --- | --- | --- | --- | --- | --- | --- | --- | --- | --- | --- | --- | --- | --- | --- | --- | --- |
| CCOC(=O)c1c(C)[nH]c(CO)c1C | 106% (inactive) | 96.4% (inactive) | 101% (inactive) | 98.4% (inactive) | 99% (inactive) | 98.1% (inactive) | 99.1% (inactive) | 93.4% (inactive) | 101% (inactive) | 103% (inactive) | 79.1% (inactive) | 95.2% (inactive) | 92.5% (inactive) | 106% (inactive) | 107% (inactive) | 101% (inactive) | 98.2% (inactive) | 96.6% (inactive) | – | – |
| CN(C)c1ccc(/C=N/N=C(\C#N)[S][Sn]([Cl])([c]2ccccc2)[c]2ccccc2)cc1 | -30.6% (active) | 19.2% (inactive) | 8.38% (active) | 89.6% (inactive) | 57.3% (inactive) | 68.6% (inactive) | 37% (inactive) | 34.7% (inactive) | – | -48.7% (active) | 44% (inactive) | 28.8% (inactive) | -0.649% (active) | -24.1% (active) | -51% (active) | 46.4% (inactive) | -20.2% (active) | 6.2% (active) | 32% (inactive) | – |
| N#CSCC(=O)c1ccc(Cl)cc1 | 18.1% (inactive) | -19.4% (active) | 33% (inactive) | 81.9% (inactive) | 31.9% (inactive) | 45.5% (inactive) | 35.3% (inactive) | 51.5% (inactive) | – | 73.4% (inactive) | 82.6% (inactive) | 33.6% (inactive) | 28.3% (inactive) | 82.7% (inactive) | 52% (inactive) | 31.8% (inactive) | 52.5% (inactive) | 65.4% (inactive) | 83.7% (inactive) | 80.8% (inactive) |
| Oc1c(Br)c(Br)c(O)c(Br)c1Br | 11% (inactive) | 129% (inactive) | 120% (inactive) | 106% (inactive) | 114% (inactive) | 105% (inactive) | 102% (inactive) | 93.3% (inactive) | – | 92.8% (inactive) | 112% (inactive) | 113% (inactive) | -80.4% (active) | 42.6% (inactive) | -33.2% (active) | 92.5% (inactive) | 15.8% (inactive) | 42.6% (inactive) | – | 104% (inactive) |
| Cc1ccc2nc(-[n+]3cc4ccccc4cc3C)ccc2c1 | 104% (inactive) | 14.5% (inactive) | 34.5% (inactive) | 27.2% (inactive) | 22.6% (inactive) | 17.5% (inactive) | -27.5% (active) | 30.7% (inactive) | 46.6% (inactive) | – | 62% (inactive) | 13.2% (inactive) | 88.8% (inactive) | 81.9% (inactive) | 103% (inactive) | 103% (inactive) | 40% (inactive) | 44.7% (inactive) | 52.5% (inactive) | 39.5% (inactive) |
| O=C(O)c1ccc2c3c(ncnc13)-c1ccccc1C2=O | 26.8% (inactive) | 59.2% (inactive) | 20.2% (inactive) | 38.1% (inactive) | 60.6% (inactive) | 55.5% (inactive) | -69.3% (active) | 12.6% (inactive) | 21.5% (inactive) | 29.8% (inactive) | 103% (inactive) | 48.7% (inactive) | 62.7% (inactive) | 120% (inactive) | 73.8% (inactive) | 111% (inactive) | 77.9% (inactive) | 96.3% (inactive) | -2.38% (active) | – |
| O=C(O)C1C2CC3C(OC(=O)C31)C2Br (stereo not drawn) | 97.3% (inactive) and 101% (inactive) | 84.9% (inactive) and 105% (inactive) | 106% (inactive) and 80.7% (inactive) | 97.3% (inactive) and 107% (inactive) | 92.3% (inactive) and 91.1% (inactive) | 90.4% (inactive) and 105% (inactive) | 103% (inactive) and 93.2% (inactive) | 93.5% (inactive) and 107% (inactive) | – | 100% (inactive) and 103% (inactive) | 106% (inactive) and 95.6% (inactive) | 95.2% (inactive) and 103% (inactive) | 91.4% (inactive) and 97.2% (inactive) | 88.7% (inactive) and 100% (inactive) | 96% (inactive) and 100% (inactive) | 102% (inactive) and 101% (inactive) | 89.3% (inactive) and 107% (inactive) | 96.8% (inactive) and 106% (inactive) | 103% (inactive) and 64.4% (inactive) | 95.8% (inactive) and 105% (inactive) |
| Nc1nc(N)c2c(ccc3c2ccn3Cc2cccc([N+](=O)[O-])c2)n1 | -84.6% (active) | -60% (active) | -89.8% (active) | -92.2% (active) | -87.9% (active) | -54.1% (active) | -98% (active) | -94.8% (active) | -83.4% (active) | -97.1% (active) | -93.8% (active) | -83.6% (active) | -95.5% (active) | -92.4% (active) | -97% (active) | -96.1% (active) | 24% (inactive) | 46.2% (inactive) | -89.5% (active) | – |
| O[C@H]1[C@H]2c3cc4c(cc3CN3CCC(=C[C@@H]1O)[C@H]23)OCO4 | 21.6% (inactive) | 18.5% (inactive) | 23% (inactive) | 28.9% (inactive) | 22.5% (inactive) | 34.2% (inactive) | 14.2% (inactive) | 62% (inactive) | 0.731% (active) | 20.7% (inactive) | 37.2% (inactive) | 18.8% (inactive) | 33% (inactive) | 54.1% (inactive) | 9.15% (active) | 28.1% (inactive) | 23.6% (inactive) | 8% (active) | 51.4% (inactive) | – |
| O=C1c2ccccc2C(=O)N1c1ccccc1 | 105% (inactive) | 104% (inactive) | 89.2% (inactive) | 105% (inactive) | 93.1% (inactive) | 101% (inactive) | 105% (inactive) | 92% (inactive) | 104% (inactive) | – | 93% (inactive) | 97.2% (inactive) | 89.1% (inactive) | 117% (inactive) | 99.5% (inactive) | 81.3% (inactive) | 114% (inactive) | 103% (inactive) | – | – |
| CC(C)c1ccc2nc3ccc(C(=O)NCCN4CCN(c5ccccc5)CC4)cn3c(=O)c2c1 | 44.5% (inactive) | 38.8% (inactive) | 60.4% (inactive) | 78.8% (inactive) | 38.2% (inactive) | 56.3% (inactive) | -25.3% (active) | 62% (inactive) | 56.1% (inactive) | – | 74.5% (inactive) | 69.9% (inactive) | 50% (inactive) | 93.9% (inactive) | 72.1% (inactive) | 63.4% (inactive) | 50.7% (inactive) | 38% (inactive) | – | 75.4% (inactive) |
| Oc1c(Br)cc(Cl)cc1C(c1cc(Cl)cc(Br)c1O)C(Cl)(Cl)Cl | 17.2% (inactive) | 10.1% (inactive) | 68.1% (inactive) | 24.7% (inactive) | 15.2% (inactive) | 1.63% (active) | -64.6% (active) | 13.3% (inactive) | 34.3% (inactive) | – | 15.7% (inactive) | 10.8% (inactive) | 12.6% (inactive) | 24.5% (inactive) | 10.5% (inactive) | 1.81% (active) | – | 14.6% (inactive) | -12.4% (active) | -30.2% (active) |
| CCC1OC(OC)C=CC1=O (stereo not drawn) | 109% (inactive) | 113% (inactive) | 95% (inactive) | 91.5% (inactive) | 113% (inactive) | 97.1% (inactive) | 103% (inactive) | – | – | 106% (inactive) | 89% (inactive) | 94.7% (inactive) | 93.4% (inactive) | 110% (inactive) | 113% (inactive) | 113% (inactive) | 94.5% (inactive) | 103% (inactive) | 90.3% (inactive) | 129% (inactive) |
| COc1ccc2nc3cc(Cl)ccc3c(NCCNc3c4ccc(Cl)cc4nc4ccc(OC)cc34)c2c1 | -65.9% (active) | -65.7% (active) | -86.8% (active) | -87.7% (active) | -84% (active) | -63% (active) | -96.5% (active) | – | -84.9% (active) | -86.4% (active) | -83.5% (active) | -89.6% (active) | -90.3% (active) | -92.7% (active) | -94.7% (active) | -79.8% (active) | -10.9% (active) | -76% (active) | 22.2% (inactive) | -73.1% (active) |
| O=C1c2cccnc2-c2nccc3c2c1nc1cc(Br)ccc13 | -49.5% (active) and -71.3% (active) | -35% (active) and -75.9% (active) | 9.53% (active) and -98.7% (active) | -49.7% (active) and -79% (active) | -75% (active) and -97.8% (active) | -43.2% (active) and -86.6% (active) | -97% (active) and -95.4% (active) | – | -45.9% (active) and -71.1% (active) | -67.5% (active) and -74.4% (active) | 32% (inactive) and -81.4% (active) | 11.5% (inactive) and -70.9% (active) | -80% (active) and -93% (active) | 44.5% (inactive) and -98.9% (active) | -72.9% (active) and -92.1% (active) | -49.6% (active) and -90.7% (active) | -26.3% (active) and -4.46% (active) | -39.5% (active) and -31% (active) | – | – |
| CCOC(=O)/C(=C\c1ccc(-c2ccccc2)cc1)C(C)=O | 94.5% (inactive) | 104% (inactive) | 88% (inactive) | 99.9% (inactive) | 103% (inactive) | 107% (inactive) | 98.7% (inactive) | – | 98.4% (inactive) | 99.1% (inactive) | 99.2% (inactive) | 89.9% (inactive) | 82.7% (inactive) | 86.1% (inactive) | 104% (inactive) | 98.7% (inactive) | 107% (inactive) | 107% (inactive) | – | 104% (inactive) |
